Experiment [1] can be described thus: qHTS assay to identify small molecule antagonists of the vitamin D receptor (VDR) signaling pathway - cell viability counter screen (AID 743225). Also: nearly all actives have a fitted effect of over 50% in size. The method, boiled down: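 Read-out: CellTiter-Glo luminescence measured 30 min after reagent addition at room temperature. Cells were VDR-bla HEK 293T exposed 16 h at 37C, 5% CO2, to compound with 3 nM final calcitriol agonist.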
Background: qHTS replaces the single test concentration by a dilution series.

Experiment [2] is described as follows: qHTS assay to identify small molecule agonists of the NFkB signaling pathway - cell viability counter screen (AID 1159515; calls by dose curve; also: series mostly up to about 61 µM; nearly all actives have a fitted effect of over 55% in size). The method, boiled down:
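Parallel cytotoxicity counter screen in ME-180 cells carrying an NFkB-response-element beta-lactamase reporter, 2,000 cells/well. Compound exposure lasted 5 hr at 37 C, 5% CO2. Cell viability was quantified by CellTiter-Glo luminescence.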

Experiment [3] is described as follows: qHTS assay to identify small molecule agonists of the endoplasmic reticulum stress response signaling pathway - cell viability counter screen (AID 1159517; calls by dose curve;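 also: HeLa cells carrying an ER stress response element beta-lactamase reporter; series mostly up to about 61 µM; nearly all actives have a fitted effect of over 50% in size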). The method, boiled down:
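Steps: seed 1,500 ESRE-bla HeLa cells per well; incubate overnight at 37 C, 5% CO2; add compounds in DMSO for 5 hr; run FRET substrate 2 hr RT; add CellTiter-Glo, wait 30 min, read luminescence.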

Experiment [4] is described as follows: qHTS assay to identify small molecule antagonists of the retinoid-related orphan receptor gamma (ROR-gamma) signaling pathway - cell viability counter screen (AID 1159520). Also: nearly all actives have a fitted effect of over 50% in size. The method, boiled down: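 Tet-on ROR gamma CHO cells were given compounds for 2 hr, then doxycycline hyclate at 1 uM final, and incubated 16 hr at 37 C. Viability was measured as ATP content by CellTiter-Glo luminescence.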

The target in experiment [5] is Nuclear receptor ROR-gamma (Homo sapiens) (UniProt P51449). The experiment is described as follows: qHTS assay to identify small molecule antagonists of the retinoid-related orphan receptor gamma (ROR-gamma) signaling pathway (AID 1159521;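 also: CHO cells with doxycycline inducible ROR-gamma driving an RORE luciferase reporter; top concentration of the series differs between compounds; nearly all actives have a fitted effect of over 50% in size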). The method, boiled down: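 CHO Tet-on RORγ, RORE-luc reporter. Cpd 2 h pre-incubation, then dox hyclate 1 uM final, 16 h, 37 C/5% CO2. ONE-Glo luminescence; decrease = antagonist.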

Experiment [6] in a line: qHTS assay to identify small molecule agonists of the AP-1 signaling pathway - cell viability counter screen (AID 1159525; calls by dose curve; also: nearly all actives have a fitted effect of over 55% in size). The essentials: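 Same-well cytotoxicity counter screen of the Tox21 10K library in ME-180 cells. The readout is ATP-dependent luminescence after 5 h compound treatment. Data are normalised to DMSO and tetra n-octyl ammonium bromide controls.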
Experiment [7] in a line: qHTS assay to identify small molecule agonists of the AP-1 signaling pathway (AID 1159526; calls by dose curve).
Experiment [8] is described as follows: qHTS assay to identify small molecule agonists of the RXR signaling pathway - cell viability counter screen (AID 1159529). The method, boiled down:
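HEK 293T RXRa-bla cells, 2% CS-FBS; 5 h settle; cpd 16 h 37 C, 5% CO2; CellTiter-Glo 30 min RT, luminescence. Tetraoctyl ammonium bromide as positive control.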

Experiment [9] can be described thus: qHTS assay to identify small molecule antagonists of the retinoid acid receptor (RAR) signaling pathway - cell viability counter screen (AID 1159551). Also: nearly all actives have a fitted effect of over 35% in size. The method, boiled down: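 ATP-based viability, C3RL4 cells, 6 h at 37 C with 1 uM final retinol co-added after compound; luminescence read 30 min post CellTiter-Glo, RT.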
A short description of experiment [10]: qHTS assay to identify small molecule antagonists of the retinoic acid receptor (RAR) signaling pathway (AID 1159552; also: nearly all actives have a fitted effect of over 50% in size). The essentials:
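Cells of the C3RL4 line were seeded, incubated overnight, then dosed with compounds in DMSO followed immediately by retinol (1 uM final). Six hours later luciferase detection reagent went in; signal was measured after 30 min at RT.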

Experiment [11] can be described thus: qHTS assay to identify small molecule antagonists of the estrogen related receptor (ERR) signaling pathway from Tox21 library - cell viability counter screen (AID 1224834). Also: nearly all actives have a fitted effect of over 30% in size. The essentials: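 Compounds in DMSO were pinned onto ERR cells that had been incubated for 6 h, and the plates were held at 37 C for 17.5 h. CellTiter-Fluor reagent was then added and fluorescence was measured after 30 min.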

Experiment [12] has as its target Luciferin 4-monooxygenase (Photinus pyralis) (UniProt P08659). The experiment is described as follows: qHTS assay to identify small molecule inhibitors of firefly luciferase (AID 1224835). Also: nearly all actives have a fitted effect of over 25% in size. Also: potency is read from the fitted curve at half-maximal effect. The essentials: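 Biochemical qHTS: compounds run as interplate titrations against purified firefly enzyme, with D-luciferin and ATP each at its KM concentration. Light output recorded by CCD imaging.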

Experiment [13] can be described thus: qHTS assay to identify small molecule agonists of the constitutive androstane receptor (CAR) signaling pathway - cell viability counter screen (AID 1224836). Also: series mostly up to about 92 µM; nearly all actives have a fitted effect of over 45% in size. The essentials:
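HepG2-CYP2B6-hCAR, 2500 cells/well, 4 h pre-incubation; cpd 15 conc + PK11195 0.75 uM final; 23 h, 37 C/5% CO2; CellTiter-Fluor, fluorescence.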

A short description of experiment [14]: qHTS assay to identify small molecule antagonists of the constitutive androstane receptor (CAR) signaling pathway - cell viability counter screen (AID 1224837). Also: series mostly up to about 92 µM; nearly all actives have a fitted effect of over 45% in size. The method, boiled down: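 Cells are seeded, rested 4 hr at 37 C/5% CO2, dosed with compound (15-point series) and 50 nM CITCO, incubated a further 23 hr, and then CellTiter-Fluor reagent is added before fluorescence is read. The line is HepG2 with stable hCAR and CYP2B6-2.2kb.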

The target in experiment [15] is Nuclear receptor subfamily 1 group I member 3 (Homo sapiens) (UniProt Q14994). The experiment in a line: qHTS assay to identify small molecule antagonists of the constitutive androstane receptor (CAR) signaling pathway (AID 1224838).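 Also: HepG2 cells stably expressing hCAR with CYP2B6 luciferase reporter stimulated by CITCO; nearly all actives have a fitted effect of over 40% in size.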 The essentials: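 Luminescence from a CYP2B6-2.2kb promoter reporter in hCAR-expressing HepG2 cells reflects CAR signaling. Cells received compounds at 15 concentrations and 50 nM CITCO (final), then incubated 24 h at 37 C/5% CO2.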

The target is the same in experiment [16]. The experiment is described as follows: qHTS assay to identify small molecule agonists of the constitutive androstane receptor (CAR) signaling pathway (AID 1224839).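 Also: HepG2 cells stably carrying human CAR and a CYP2B6 luciferase reporter; series mostly up to about 92 µM; nearly all actives have a fitted effect of over 15% in size.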 The method, boiled down:
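HepG2-CYP2B6-hCAR cells, 2500/well, 4 h pre-incubation; compounds 15 conc.; PK11195 0.75 uM final; 24 h, 37 C/5% CO2; ONE-Glo luciferase read.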

Experiment [17] in a line: qHTS assay to identify small molecule antagonists of the estrogen related receptor signaling pathway with the pleiotropic PPARgamma coactivator (PGC) from Tox21 10K library - cell viability counter screen (AID 1224840; active = well fitted cell-killing curve with a large enough effect in the repeat runs, not every such curve was filed as active; also: nearly all actives have a fitted effect of over 40% in size). The method, boiled down: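 Cell viability is measured by CellTiter-Fluor fluorescence in PGC/ERR cells that receive compounds after a 6-hour attachment period and are then incubated 17.5 hours at 37 C.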

Experiment [18] addresses Retinoic acid receptor RXR-alpha (Homo sapiens) (UniProt P19793). The experiment is described as follows: qHTS assay to identify small molecule agonists of the RXR signaling pathway (AID 1159527; calls by dose curve; also: nearly all actives have a fitted effect of over 35% in size). The method, boiled down:
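Read-out: beta-lactamase FRET ratio (405 nm excitation, 460 and 530 nm emission) after 2 hr substrate loading at room temperature. Cells were RXR-alpha-UAS-bla HEK 293T treated with compounds for 16 hr in 2% charcoal-stripped FBS medium.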

The nature of experiment [19]: qHTS assay to identify small molecule agonists of the retinoic acid receptor (RAR) signaling pathway (AID 1159553). The method, boiled down: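 Quantitative high-throughput format: the Tox21 10K library was tested on C3RL4 RARE-luciferase cells for 6 hr at 37 C and 5% CO2, with luminescence measured after a 30 min room-temperature reagent step.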

Molecules are shown by their SMILES. Results filed as inconclusive are left out. Values without a mark were called inactive. Activity calls are given as the source filed them. Unless noted, calls follow the shape of the dose curve; as a rule, active = well fitted curve in the direction sought with a large enough effect in the repeat runs; inconclusive = weak or mixed curves; inactive = no such curve, though single readings can be large; an effect the other way counts as inactive or inconclusive.

Sequence of Luciferin 4-monooxygenase (Photinus pyralis) (P08659 whole entry, looked up): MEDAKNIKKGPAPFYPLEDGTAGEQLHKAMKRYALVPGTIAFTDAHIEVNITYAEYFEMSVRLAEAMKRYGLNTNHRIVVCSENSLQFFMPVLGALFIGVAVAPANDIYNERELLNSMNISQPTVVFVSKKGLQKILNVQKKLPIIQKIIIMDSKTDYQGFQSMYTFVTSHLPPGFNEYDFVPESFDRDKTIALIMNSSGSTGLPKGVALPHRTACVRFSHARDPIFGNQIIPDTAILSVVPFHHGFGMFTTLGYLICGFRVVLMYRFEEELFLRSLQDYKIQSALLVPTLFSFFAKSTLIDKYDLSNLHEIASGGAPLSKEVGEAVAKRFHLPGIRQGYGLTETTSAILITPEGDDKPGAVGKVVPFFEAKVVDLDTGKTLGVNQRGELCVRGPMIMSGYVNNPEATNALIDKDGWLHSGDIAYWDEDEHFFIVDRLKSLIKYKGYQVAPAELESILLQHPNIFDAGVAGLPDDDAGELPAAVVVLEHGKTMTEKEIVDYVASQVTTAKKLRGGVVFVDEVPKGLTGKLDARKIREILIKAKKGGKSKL
Sequence of Retinoic acid receptor RXR-alpha (Homo sapiens) (P19793 whole entry, looked up): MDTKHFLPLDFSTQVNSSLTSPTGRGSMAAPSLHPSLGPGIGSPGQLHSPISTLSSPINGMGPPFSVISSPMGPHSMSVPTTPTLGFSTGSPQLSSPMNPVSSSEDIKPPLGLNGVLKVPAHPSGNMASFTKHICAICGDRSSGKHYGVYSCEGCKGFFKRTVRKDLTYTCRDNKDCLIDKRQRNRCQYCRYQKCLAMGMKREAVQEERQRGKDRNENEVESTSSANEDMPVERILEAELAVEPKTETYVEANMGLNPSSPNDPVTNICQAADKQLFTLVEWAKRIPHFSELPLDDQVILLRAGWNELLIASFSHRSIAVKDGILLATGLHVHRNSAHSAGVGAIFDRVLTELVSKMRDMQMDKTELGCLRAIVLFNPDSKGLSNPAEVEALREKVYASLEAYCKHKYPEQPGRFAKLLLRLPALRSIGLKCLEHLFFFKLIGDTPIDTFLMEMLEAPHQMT
Sequence of Nuclear receptor subfamily 1 group I member 3 (Homo sapiens) (Q14994 whole entry, looked up): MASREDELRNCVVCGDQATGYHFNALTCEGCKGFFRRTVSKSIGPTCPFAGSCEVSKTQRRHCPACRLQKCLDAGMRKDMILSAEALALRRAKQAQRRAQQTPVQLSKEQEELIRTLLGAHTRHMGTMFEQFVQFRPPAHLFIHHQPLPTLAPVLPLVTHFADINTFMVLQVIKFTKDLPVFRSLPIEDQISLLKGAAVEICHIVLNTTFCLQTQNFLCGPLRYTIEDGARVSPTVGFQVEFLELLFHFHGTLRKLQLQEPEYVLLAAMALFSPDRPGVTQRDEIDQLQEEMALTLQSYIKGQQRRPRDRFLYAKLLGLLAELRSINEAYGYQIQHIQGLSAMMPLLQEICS

As to `C=CCOC(=O)CCCCCCCC`, the result in experiment [1], in experiment [2], in experiment [3], in [4], in experiment [5] and in [6] was inactive. Moreover, the compound was called inactive in experiment [9], in [10], in experiment [11], in experiment [13], in [14] and in [15]. In addition, in [17], the compound was classed as inactive. For the same compound, the Potency entry in experiment [7], in experiment [8], in [12] and in [16] was “inactive” in each case.
In the case of `CO/N=C(\C(=O)O)c1csc(NC(=O)CCl)n1`, the compound was called inactive in [1], in experiment [2], in [3], in experiment [4], in experiment [5] and in experiment [6]. Besides, the result in [9], in [10], in experiment [11], in [13], in [14] and in experiment [15] was inactive. For the same compound, the compound was called inactive in experiment [17]. In addition, the Potency result in [7], in experiment [18], in experiment [8], in experiment [12] and in experiment [16] was “inactive” each time.
Consider `O=C(O)Cc1ccccc1Oc1ccc(Cl)cc1Cl`, for which the compound was called inactive in [2], in experiment [3], in experiment [4], in [5], in [6] and in experiment [9]. The call in experiment [10], in [11], in experiment [13], in [14] and in [17] was inactive. Moreover, the Potency result in experiment [7], in [18], in experiment [8], in [19] and in [12] was “inactive” in each case.
For the compound `CCOc1ccccc1OCCN[C@H](C)Cc1ccc(OC)c(S(N)(=O)=O)c1`, the compound was called inactive in experiment [2], in experiment [3], in [4], in experiment [5], in experiment [6] and in experiment [9]. The call in [10], in experiment [11], in experiment [13], in [14], in [15] and in experiment [17] was inactive. Moreover, the Potency result in [7], in [8], in experiment [19], in experiment [12] and in experiment [16] was “inactive” each time.
`CCCCC(CC)CCC(CC(C)C)OS(=O)(=O)O` (stereo unspecified): the call in experiment [1], in [2], in [3], in experiment [4], in experiment [5] and in experiment [6] was inactive. Also, the call in experiment [9], in experiment [10], in experiment [11], in [13], in [14] and in [15] was inactive. The call in experiment [17] was inactive. Further, the Potency entry in experiment [7], in [18], in experiment [8], in [19] and in [12] was “inactive” in each case.
Turning to `Cc1ccc(NC(N)=O)cc1`, the result in experiment [1], in [2], in [3], in experiment [4], in experiment [5] and in experiment [6] was inactive. Moreover, the compound was classed as inactive in experiment [9], in experiment [10], in experiment [11], in experiment [13], in [14] and in [15]. The call in experiment [17] was inactive. Also, the Potency entry in experiment [7], in experiment [18], in experiment [8], in experiment [19], in experiment [12] and in experiment [16] was “inactive” each time.
In the case of `O=C(O)COc1ccc2ccccc2c1`, the compound was called inactive in experiment [1], in experiment [2], in [3], in [4], in experiment [5] and in [6]. Also, the result in [9], in experiment [10], in experiment [13], in [14], in [15] and in [17] was inactive. The Potency entry in experiment [7], in experiment [18] and in experiment [8] was “inactive” in each case. For the same compound, the Potency in experiment [12] is 39.9 µM (active).
For the compound `CCOC(=O)CC`, the result in experiment [2], in experiment [3], in experiment [4], in experiment [5], in experiment [6] and in experiment [9] was inactive. For the same compound, the compound was called inactive in experiment [10], in [11], in [14], in experiment [15] and in experiment [17]. Besides, the Potency entry in experiment [7], in experiment [18], in [8], in experiment [19], in experiment [12] and in experiment [16] was “inactive” throughout.
With `CCCCS`, the call in [1], in experiment [2], in experiment [3], in experiment [4], in experiment [5] and in [6] was inactive. Moreover, the compound was called inactive in [9], in experiment [10], in [11], in experiment [13], in [14] and in experiment [15]. Further, in experiment [17], the compound was called inactive. The Potency entry in [7], in [18], in experiment [8] and in [12] was “inactive” each time.
For `NNC(=O)CCCCC(=O)NN`, the outcome in [1], in experiment [2], in [3], in experiment [4], in [5] and in experiment [6] was inactive. The outcome in experiment [9], in experiment [10], in experiment [11], in [13], in experiment [14] and in experiment [15] was inactive. In addition, in experiment [17], the call was inactive. Moreover, the Potency result in experiment [7], in [18], in experiment [8], in experiment [19] and in experiment [12] was “inactive” in each case.
In the case of `O=C1CCCc2c(O)cccc21`, the outcome in [1], in experiment [2], in experiment [3], in experiment [4], in [5] and in experiment [6] was inactive. The compound was classed as inactive in [9], in experiment [10], in experiment [11], in experiment [14], in [15] and in experiment [17]. Besides, the Potency entry in experiment [7], in [18], in experiment [8], in experiment [19], in experiment [12] and in experiment [16] was “inactive” each time.

Values taken from PubChem BioAssay (Tox21).
